Reference: article PMC4336329 (PLoS ONE, 2015)
The campaign covered roughly 310,000 compounds. About 14,000 (4.5%) showed an effect of 50% or more. The effect is printed as a negative number. The sample holds strong results, similar compounds and a random draw of the others, so the mix is not that of the screen.

The compounds below were run against human ether-à-go-go-related gene (hERG) potassium channel (human, UniProt Q12809) (assay: primary screen, population patch clamp on CHO cells stably expressing hERG; higher = less effect of the substance).
Chain of human ether-à-go-go-related gene (hERG) potassium channel (Q12809 whole entry, looked up): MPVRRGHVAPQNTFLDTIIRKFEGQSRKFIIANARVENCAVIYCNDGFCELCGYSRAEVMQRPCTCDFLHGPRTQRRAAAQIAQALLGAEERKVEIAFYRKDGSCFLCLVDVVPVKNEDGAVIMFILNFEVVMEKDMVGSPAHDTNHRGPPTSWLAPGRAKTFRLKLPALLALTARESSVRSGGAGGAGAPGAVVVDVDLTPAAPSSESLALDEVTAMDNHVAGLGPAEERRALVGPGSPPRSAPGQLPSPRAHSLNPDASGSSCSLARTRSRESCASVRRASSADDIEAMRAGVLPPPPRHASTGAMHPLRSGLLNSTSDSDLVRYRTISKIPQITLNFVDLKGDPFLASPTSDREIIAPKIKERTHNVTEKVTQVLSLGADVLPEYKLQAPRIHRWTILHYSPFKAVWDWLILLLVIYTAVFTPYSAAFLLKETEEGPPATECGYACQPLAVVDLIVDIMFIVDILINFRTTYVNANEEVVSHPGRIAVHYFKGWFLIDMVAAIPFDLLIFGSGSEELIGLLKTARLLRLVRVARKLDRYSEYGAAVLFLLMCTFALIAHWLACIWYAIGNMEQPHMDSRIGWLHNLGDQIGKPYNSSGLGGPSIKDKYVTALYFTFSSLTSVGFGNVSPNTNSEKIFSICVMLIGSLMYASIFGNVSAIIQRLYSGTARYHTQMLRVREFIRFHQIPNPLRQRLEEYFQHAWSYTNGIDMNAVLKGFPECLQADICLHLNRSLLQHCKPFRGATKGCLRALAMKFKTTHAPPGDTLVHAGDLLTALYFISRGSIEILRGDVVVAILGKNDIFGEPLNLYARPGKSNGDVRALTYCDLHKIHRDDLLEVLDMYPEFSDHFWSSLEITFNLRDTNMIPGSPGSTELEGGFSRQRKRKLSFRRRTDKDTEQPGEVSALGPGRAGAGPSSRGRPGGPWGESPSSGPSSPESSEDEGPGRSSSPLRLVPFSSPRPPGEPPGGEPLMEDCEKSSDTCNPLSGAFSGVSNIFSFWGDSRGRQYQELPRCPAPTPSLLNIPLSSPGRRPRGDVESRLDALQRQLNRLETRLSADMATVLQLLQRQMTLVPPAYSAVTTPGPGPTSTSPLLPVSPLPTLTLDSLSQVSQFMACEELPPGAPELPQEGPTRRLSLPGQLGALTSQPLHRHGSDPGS
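Note: peak tail current of the secondary pulse compared with the same well before compound.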

| SMILES | hERG current change (%, negative = inhibition) at 10uM [%] |
| --- | --- |
| Cc1[nH]oc(=O)c1N=Nc1ccc2[nH]c(=O)[nH]c2c1 | 7.93 |
| CN(C)CC(O)COc1ccc(C(C)(C)c2ccc(OCC(O)CN(C)C)cc2)cc1.Cl (stereo not drawn) | 12.5 |
| CN(C)CCCNCCCCNC(=O)/C=N/O | 0.266 |
| O=C(c1ccc(C(F)(F)F)cc1)C1CCCN(C(=O)CCc2ccncc2)C1 (stereo not drawn) | -59.4 |
| CCN(CC)S(=O)(=O)c1ccc2c(c1)nc(SCc1nc3ccsc3c(=O)[nH]1)n2CC | -30.8 |
| CCOC(=O)c1ccc(NC(=O)Cc2coc3cc4c(cc23)CCC4)cc1 | 5.55 |
| Cc1nc2cc(-c3ccc(Cl)cc3)nn2c(C)c1CCC(=O)NCc1ccco1 | -41.9 |
| CC(=O)c1c(N2CCOCC2)nc(=S)n(-c2ccc([N+](=O)[O-])cc2)c1C | -46.2 |
| Cc1cc(C)c(S(=O)(=O)N2CCOC2CNC(=O)C(=O)NCCN(C)C)c(C)c1 (stereo not drawn) | 13.1 |
| CCCCC[C@H]1CN(Cc2ccccc2)C(=O)[C@@H]1CC(=O)NCc1ccccc1 | -65.8 |
| CC(=O)N1CN(C2CC(C)(C)NC(C)(C)C2)Cc2c1sc1c2CCCC1 | 6.77 |
| COc1ccc(CN2CCN(c3ncnc4scc(-c5ccc(F)cc5)c34)CC2)cc1 | -65.8 |
| c1ccc2c(c1)Oc1ccccc1S2 | 14.7 |
| CCOc1ccc(CN(C)C(=O)NNC(=O)c2ccc(C)cc2)cc1OC | 16.8 |
| Cc1ccc2c(c1)NC(=O)C(CC(=O)NCCCN1CCCCC1)O2 (stereo not drawn) | -0.113 |
| Cc1ccn2c(NC3CCCC3)c(-c3ccncc3)nc2c1 | -10.2 |
| COc1ccc(OCC(=O)Nc2ccc3c(c2)n(C)c(=O)n3C)cc1 | -3.51 |
| CC1(C)CC(=O)C=C(Nc2ccc(OCC(F)(F)C(F)F)cc2)C1 | -65.7 |
| CN(C)S(=O)(=O)c1cccc(NC(=O)c2cc([N+](=O)[O-])ccc2N2CCCCC2)c1 | -53 |
| COc1cccc(CN(C)CC(O)COC(c2ccccc2)c2ccccc2C)c1 (stereo not drawn) | -72.1 |
| COCc1cc(=O)n2[nH]cc(-c3ccccc3)c2n1 | 9.45 |
| Cc1ncc(CO)c2cc(C(N)=O)c(=Nc3ccccc3)oc12 | -27.7 |
| O=C(c1cc(S(=O)(=O)N2CCOCC2)ccc1Cl)N1CCC(Cc2ccccc2)CC1 | -15.9 |

| SMILES | hERG current change (%, negative = inhibition) at 10uM [%] |
| --- | --- |
| NC(=O)N1N=C2/C(=C/c3ccccc3)CCCC2C1c1ccccc1 (stereo not drawn) | -17.1 |
| CCc1nc2ccccc2n1CCc1ccccc1.Cl | -16.6 |
| COc1cc(NC(=O)c2ccc(NS(=O)(=O)c3c(C)noc3C)cc2)cc(OC)c1 | 1.03 |
| Cc1ccc(C)c2[nH]c(=O)c(CN(CC3CCCO3)C(=O)NC3CCCCC3)cc12 (stereo not drawn) | -2.81 |
| CCOC(=O)C1CCN(C(=O)/C(=C/c2ccccc2)NC(=O)c2ccccc2)CC1 | -30 |
| CCOC(=O)c1c(C)[nH]c(C(=O)COC(=O)C23CC4CC(CC(Cl)(C4)C2)C3)c1C | 11.6 |
| Cc1ccc(C)c(Cn2cnc3c(nnn3-c3ccc(F)cc3)c2=O)c1 | -2.53 |
| Clc1ncccc1-c1nc2ccccc2n1Cc1ccccc1 | -33.5 |
| FC(F)(F)c1cccc(Cc2noc(CN3CCC(c4ccncc4)CC3)n2)c1 | -66.2 |
| O=c1c[n+]([O-])c2ccccc2n1OCc1ccccn1 | 18.9 |
| Cc1cccc(CCN2C(N(C)C)=NC[C@@H]2CC(C)C)c1 | -18.1 |
| CCOC(=O)COc1ccc(C2CC(C)=NN2c2ccccc2)cc1 (stereo not drawn) | -0.31 |
| O=C(NCc1cccnc1)C1CCCCN1S(=O)(=O)c1ccc(F)cc1 (stereo not drawn) | -20.9 |
| CC1CC(C)CN(CCCNC(=O)CN2C(=O)CSc3ccc(S(=O)(=O)N4CCCCC4)cc32)C1 (stereo not drawn) | -50.2 |
| COc1ccc(S(=O)(=O)N2CCN(Cc3cc(OC)c(OC)cc3OC)CC2)cc1.O=C(O)C(=O)O | -11.5 |
| C=CCNc1ncnc2c1[nH]c1ccc(Cl)cc12 | -7.82 |
| COc1ccc(F)cc1C(=O)C1CCCN(Cc2ccc(Oc3ncccn3)cc2)C1 (stereo not drawn) | -64.2 |
| O=C(c1ccc(-n2cncn2)c([N+](=O)[O-])c1)N1CCN(S(=O)(=O)c2ccc(Cl)cc2)CC1 | -61.4 |
| O=C(NCc1ccccn1)Nc1ccc(Cl)cc1 | 13.9 |
| CCOc1cc2nc(-c3ccc(OC)c(OC)c3)nc(N3CCOCC3)c2cc1OC | -15.5 |
| O=C(NC(Cc1c[nH]c2ccccc12)C(=O)O)c1ccccc1 (stereo not drawn) | 1.22 |
| Cc1ccc2cc3c(nc2c1)N(c1ccccc1)CC3 | 2.24 |
